# In all, about 33,000 sequences were measured (“E-score (-0.5 to 0.5)”: median about -0.054, highest 2% from about 0.39 on). The list comes from a sample in which the highest values are over-represented; it also holds similar and randomly drawn sequences.
# Biological target: Ylr278c (UniProt Q05854)
# Experiment: PBM E-score (8-mer binding enrichment) (E-score (-0.5 to 0.5)); higher = stronger / more preferred TF binding
# Settings: protein concentration: 200 nM; construct: GST-DNA-binding domain
# Description: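 Universal 'all 10-mer' protein binding microarrays (Agilent AMADID 015681) probed with GST-tagged S. cerevisiae TFs (full-length or DBD) made by in vitro transcription/translation (PURExpress), about 100-200 nM. Bound TF was detected with fluorescent anti-GST. Each ungapped 8-mer (which stands for itself and its reverse complement) is scored by the PBM enrichment score (E-score), a modified Wilcoxon-Mann-Whitney statistic from -0.5 to +0.5, computed with the Universal PBM Analysis Suite. Scale: above 0.35 generally sequence-specific binding.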
# Chain of UniProt Q05854 (Q05854 whole entry): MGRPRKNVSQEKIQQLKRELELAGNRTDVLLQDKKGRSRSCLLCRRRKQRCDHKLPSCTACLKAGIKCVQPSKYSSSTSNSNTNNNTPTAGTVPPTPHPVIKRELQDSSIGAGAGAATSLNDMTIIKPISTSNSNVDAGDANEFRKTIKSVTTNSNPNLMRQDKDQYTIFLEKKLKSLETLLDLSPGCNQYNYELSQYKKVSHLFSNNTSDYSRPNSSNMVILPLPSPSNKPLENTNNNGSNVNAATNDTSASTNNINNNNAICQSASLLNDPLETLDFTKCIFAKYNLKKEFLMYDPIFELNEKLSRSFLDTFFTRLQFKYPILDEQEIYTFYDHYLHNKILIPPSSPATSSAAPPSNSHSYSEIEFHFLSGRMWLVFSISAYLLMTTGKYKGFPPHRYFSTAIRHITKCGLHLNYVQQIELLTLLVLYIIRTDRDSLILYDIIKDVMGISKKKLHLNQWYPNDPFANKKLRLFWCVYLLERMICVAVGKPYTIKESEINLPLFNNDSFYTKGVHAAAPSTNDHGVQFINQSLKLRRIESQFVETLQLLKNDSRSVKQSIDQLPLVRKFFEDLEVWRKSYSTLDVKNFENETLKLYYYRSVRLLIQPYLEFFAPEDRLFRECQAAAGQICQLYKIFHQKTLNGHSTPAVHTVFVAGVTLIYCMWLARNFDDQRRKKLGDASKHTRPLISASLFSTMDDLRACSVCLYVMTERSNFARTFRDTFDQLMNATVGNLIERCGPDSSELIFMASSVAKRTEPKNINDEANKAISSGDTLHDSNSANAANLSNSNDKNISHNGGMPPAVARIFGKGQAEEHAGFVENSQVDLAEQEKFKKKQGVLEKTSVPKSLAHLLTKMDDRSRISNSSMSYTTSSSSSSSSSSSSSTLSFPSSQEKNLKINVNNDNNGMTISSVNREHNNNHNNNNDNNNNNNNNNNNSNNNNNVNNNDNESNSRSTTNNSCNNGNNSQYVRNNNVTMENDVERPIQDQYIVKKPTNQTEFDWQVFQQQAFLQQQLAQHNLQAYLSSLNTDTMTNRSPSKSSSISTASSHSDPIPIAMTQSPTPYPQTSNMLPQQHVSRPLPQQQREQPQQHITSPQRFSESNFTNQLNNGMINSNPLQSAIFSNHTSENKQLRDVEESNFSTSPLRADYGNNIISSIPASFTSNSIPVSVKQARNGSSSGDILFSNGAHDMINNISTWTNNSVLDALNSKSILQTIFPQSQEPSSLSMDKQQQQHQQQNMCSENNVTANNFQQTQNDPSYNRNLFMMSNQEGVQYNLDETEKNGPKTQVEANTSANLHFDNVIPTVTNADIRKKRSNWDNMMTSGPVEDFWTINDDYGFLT
row,Sequence,PBM E-score
1,ATCCTGGA,-0.101
2,CACCGGCG,0.383
3,CCACCGGG,0.329
4,AAATGGTT,-0.0331
5,AAGTCCAT,-0.0494
6,CGGACAAG,0.383
7,ATTCCGGA,0.46
8,CTCCGCGA,0.403
9,AAGCCGGT,0.333
10,GCCTCCAA,-0.134
11,CGACTGAC,-0.171
12,AGTAGATG,-0.0703
13,CCATCGCC,0.075
14,CCCCCGGC,0.254
15,GGGACGGA,0.369
16,AGGGGATC,-0.0127
17,ACTTAAGG,-0.105
18,GCCGCGAA,0.233
19,CCCATAAG,0.0166
20,CTCGGAAG,0.303
21,GCGTGAGA,-0.0361
22,GCCGCGGC,0.406
23,CCGACGCC,0.361
24,AACTCCGT,0.486
25,AGGTTGGG,-0.122

row,Sequence,PBM E-score
1,GCGCGCAA,0.219
2,ATTCGGGC,0.18
3,AAGCGGCG,0.222
4,CCAGACGA,-0.149
5,CTATGCAG,-0.166
6,CAGTCTCA,-0.126
7,GCGTCTTA,-0.209
8,TTCCGGAA,0.467
9,CTCGACCA,-0.232
10,CACCGGAG,0.443
11,ATTCCAGC,-0.104
12,TAATCGAA,-0.0147
13,ACCTCTGA,-0.0775
14,CGCCAGAC,-0.153
15,ATCCGCCG,0.401
16,ATACCGTC,0.153
17,ATGTCCGG,0.468
18,GACTCCTA,-0.191
19,ACTGACAG,-0.0502
20,AATTCCAT,0.0569
21,CACTCCTG,-0.0899
22,CTCAGGAA,-0.0459
23,CACAGATC,-0.0312
24,GGTCCAAA,0.0394
25,CTCCGCAA,0.409

row,Sequence,PBM E-score
1,GCTGCACC,0.00051
2,AAGGAGTG,-0.179
3,ACGGACCG,0.335
4,CTTCGGAA,0.419
5,CTCTTGGC,-0.239
6,CCCCGGCC,0.287
7,GGCTCGGA,0.38
8,AATCCGCC,0.319
9,AAGTCCGA,0.483
10,CATTGGGA,-0.198
11,AGCGGAGG,0.302
12,CGGATTTA,0.451
13,TAGCCACA,-0.289
14,CAGGTTGG,-0.138
15,CCCGGGAG,0.294
16,CGTATCAG,0.0563
17,ATTTCCCC,0.127
18,CCTCCTGA,-0.172
19,AAGTCCGT,0.433
20,CACAAAGA,-0.197
21,ACTCGGCG,0.256
22,ATGGCTGG,-0.209
23,AAGTCCGG,0.481
24,ACGCTCCG,0.399
25,ACAACCGT,-0.251

row,Sequence,PBM E-score
1,ACTCCTGC,0.165
2,ACTGCCCA,-0.151
3,AACCGGAG,0.48
4,AGGACATC,0.0899
5,CGGACAAC,0.389
6,AATTCTCA,-0.13
7,CGCGTTAA,0.0131
8,AACCTCCC,0.0351
9,CGAAAGAC,0.133
10,CGGGCCCA,0.091
11,AGAAGGCC,0.0969
12,AGATCCGA,0.344
13,GGAGCGGA,0.396
14,ATGCCGAG,0.213
15,GAACAGAA,-0.0459
16,AGAGTCAC,-0.333
17,ACGTAGAC,-0.244
18,ATCCGTAG,0.134
19,ATAGTGGC,-0.179
20,ATCCGCCA,0.196
21,AATTCCTG,0.0336
22,AAACAGAA,-0.207
23,CGCTTTCC,0.143
24,CTGGAGAA,-0.141
25,CGCCGGAC,0.447

row,Sequence,PBM E-score
1,CATCGGGC,0.211
2,CTCCGGTA,0.47
3,AAAAGTCC,0.371
4,ACCCGGTA,0.161
5,ATAGTCAG,-0.158
6,CGAAAGCG,-0.00844
7,GCCCCGAC,0.278
8,ACTGAGGC,0.105
9,CAGTAGCG,0.0152
10,AAATCCGC,0.401
11,CGTCGCAG,-0.192
12,TGTTGAAA,-0.0138
13,ACCACTTA,-0.0492
14,CAAGGAGA,-0.105
15,AGGACAAA,-0.0109
16,CCTCCTAA,-0.122
17,CGGAACAG,0.388
18,AGGTAGCA,-0.197
19,AATCGGAC,0.397
20,CCCCGGAC,0.388
21,ACACGGAA,0.288
22,ATCTAACG,0.0888
23,ACACTCCC,0.00682
24,AGTCGGAG,0.41
25,TACCCCGA,0.411

row,Sequence,PBM E-score
1,ACTCCTAT,-0.0311
2,GGATCGCA,-0.0558
3,CGTATGCC,0.107
4,ACGGAGCG,0.396
5,AGAGCTGC,-0.0659
6,TACCCGAA,0.0727
7,ACGCCGGG,0.365
8,CGACGGAA,0.339
9,CGTGATGC,0.073
10,GGTTCGAA,0.0257
11,CCTAAGAA,-0.261
12,CACCGAAA,0.184
13,CTTGACAC,-0.193
14,ATCCGTCA,0.159
15,CTCGGACC,0.365
16,ATTCGGAC,0.392
17,CCTATCAC,-0.119
18,ACCGCGGG,0.299
19,ATGTACTC,-0.0177
20,CCGGTCCC,0.355
21,ACGACAGA,-0.232
22,ATACTCCG,0.487
23,CTCTACTA,-0.245
24,ACATCCGC,0.352
25,CGCGCTTA,0.0847

row,Sequence,PBM E-score
1,TAGCTTAA,-0.198
2,ATCCCCGC,0.393
3,CTCCGTCA,0.421
4,AGGTCCCA,-0.224
5,CGGAGACG,0.415
6,AGCCGGGG,0.26
7,CGGAAGTA,0.342
8,CCGGACGG,0.396
9,ATCGGAGC,0.458
10,TAGCTAGA,-0.285
11,GGGTAACC,-0.0903
12,CAGGACCG,0.0623
13,CCGGGGCA,0.293
14,CTCCGGAC,0.477
15,AACTCGGT,0.00153
16,CACCGCCC,0.218
17,GCACCGTA,0.0145
18,ATGGCTAC,-0.185
19,CTCAGCCA,-0.0917
20,ACGGAGAC,0.39
21,GTCCGGGA,0.38
22,CCCACGGA,0.359
23,ACGGAGGC,0.302
24,ACGAACCA,-0.125
